From PubChem
KB-V1 cytotox: qHTS assay for MDR1-selective chemotherapeutics: Primary screen using the drug-selected MDR subline cells KB-V1 | KB-V1 MDR cells viability, CellTiter-Glo, 72 h | Potency, µM (top dose mostly 46.1 µM), actives largely listed as cytotoxic | 3.4% of 400,000 active | AID 1347076, 2019; further: on the % scale 0 is the no-effect control and ±100 the full control effect; nearly all actives have a fitted effect of over 60% in size
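KB-V1 cells (P-gp-expressing MDR subline of KB-3-1) in phenol-red-free DMEM with 10% FBS were exposed to library compounds over a concentration series for 72 h at 37 degrees C. Viability read by CellTiter-Glo luminescence; concentration-effect curves fitted after normalization.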
MCF10A rereplic: A quantitative high throughput screen for small molecules that induce DNA re-replication in MCF 10a normal breast cells. Potency, µM (highest dose often 46.1 µM), for inactives: top-dose activity, positive = re-replication, usual class: activators. AID 624296, 2012. 2.9% of 350,000 active. MCF 10A DNA re-replication, Hoechst nuclear intensity, 48 h; further: % of control where 0% means no effect; nearly all actives have a fitted effect of over 50% in size
SW480 rerep: A quantitative high throughput screen for small molecules that induce DNA re-replication in SW480 colon adenocarcinoma cells. 1.8% of 340,000 active. Potency, µM (highest dose often 46.1 µM), without a hit: at the highest dose re-replication activation, usual class: activators. AID 624297, 2012. SW480 DNA re-replication, Hoechst DNA content imaging, 48 h; further: % of control where 0% means no effect; nearly all actives have a fitted effect of over 55% in size
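Image-based DNA-content assay: after two days of treatment, nuclei were labelled with the DNA dye Hoechst and imaged, and hits were compounds raising the count of nuclei showing high fluorescence intensity.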
KB-3-1 cytotox: qHTS assay for MDR1-selective chemotherapeutics: Primary screen using the parental adenocarcinoma cell KB-3-1. AID 1347075, 2019. KB-3-1 viability, CellTiter-Glo ATP luminescence, 72 h. 1.4% of 400,000 active. Potency, µM (highest dose often 46.1 µM), actives largely listed as cytotoxic; further: on the % scale 0 is the no-effect control and ±100 the full control effect; nearly all actives have a fitted effect of over 60% in size
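Parental KB-3-1 viability, qHTS format: 72 h compound exposure, 37 °C; CellTiter-Glo; media-only wells and DMSO plates as controls; concentration-effect fits on corrected data.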
HT1080NT lethal: qHTS for induction of synthetic lethality in tumor cells producing 2HG: qHTS for the HT-1080-NT fibrosarcoma cell line. HT-1080-NT fibrosarcoma viability, CellTiter-Glo ATP luminescence, 48 h. Potency, µM (highest dose often 46.1 µM), for the others: at the highest dose activity, negative = less viability, actives largely listed as cytotoxic. 1.6% of 360,000 active;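 further: NT is the 2HG producing partner of a matched IDH1 knockdown line; 0% = DMSO-treated cells and -100% = media-only wells without cells; nearly all actives have a fitted effect of over 55% in size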
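HT-1080-NT fibrosarcoma cells (2HG-overproducing), 750 cells/well in RPMI with 5% FBS, dosed after 2 h and incubated 48 h at 37C. CellTiter-Glo luminescence normalized to DMSO and no-cell wells; concentration-response curves fitted and classed.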
HT1080 IDH1KD tx: qHTS for induction of synthetic lethality in tumor cells producing 2HG: qHTS for the HT-1080-IDH1KD cell line. Potency, µM (series often up to 46.1 µM), without a hit: top-dose activity, negative = toxicity, usual class: cytotoxic. HT-1080 IDH1 knockdown viability, ATP luminescence, 48 h. 2% of 360,000 active. AID 686971, 2013;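 further: 0% = DMSO wells and -100% = cell-free medium wells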
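Cytotoxicity counter-line: IDH1KD HT-1080, 48 h, CellTiter-Glo. Curves classed by r2, magnitude and activity.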
Starred values were filed as active, the others as inactive; i = inactive; ? = inconclusive; . = no result shown; [ ] = remark or other dose. A selection: hits, their analogues and other compounds. The true share with any hit is near 7.9%. The call rests on the fitted dose curve; in most records, active means well fitted curve in the direction sought with a large enough effect; inconclusive means small, poorly fitted or top-dose-only effect, or another doubt; inactive means no such curve, though single readings can be large; an effect the other way counts as inactive or inconclusive. Potency means the concentration at half of the fitted maximal effect.

SMILES	KB-V1 cytotox	MCF10A rereplic	SW480 rerep	KB-3-1 cytotox	HT1080NT lethal	HT1080 IDH1KD tx
O=C/C(=C\Nc1ccc(Br)cc1)c1nc2ccccc2o1	i	-42.4%	0.5%	i	-9.3%	-1.1%
CCOc1ccc(CN(C)C(=O)CCl)cc1	?	?	16.4µM*	?	?	?
COc1ccccc1C(=O)Nc1ccccc1OCc1cc(=O)n2cc(C)sc2n1	i	.	.	i	.	.
Cc1csc(=Nc2c(C)n(C)n(-c3ccccc3)c2=O)n1Cc1ccccc1	i	0.9%	4.3%	i	2.9%	-5.5%
CC(C)CCNc1nc(-c2ccco2)c2c(c1C#N)CCCC2	i	7.31µM*	?	i	?	?
CCOc1ccc(-n2c(SCC(N)=O)nc3c(oc4ccccc43)c2=O)cc1	i	.	.	i	.	.
CN(C)S(=O)(=O)c1ccc(NC(=O)/C=C/c2ccccc2Cl)cc1	14.6µM*	?	15.8%	i	-11.8%	-26.7%
CC(=O)c1cccc(-c2ccnc3c2CC(C(=O)Nc2ccc4c(c2)OCO4)O3)c1 (stereo unspecified)	?	.	.	6.51µM*	?	2.31µM*
NC(=S)N/N=C/c1ccccc1	i	2.8%	3.2%	i	5.6%	-0.6%
COC(=O)c1sccc1S(=O)(=O)N(CC(=O)NCc1ccc(F)cc1)c1ccccc1	i	.	.	i	.	.
S=C(NCCC1=CCCCC1)Nc1ccc(Cl)cc1	7.31µM*	9.7%	4.3%	i	15.6%	6.7%
CCc1nn2c(=O)cc(COC(=O)c3ccc(SC)cc3OC)nc2s1	10.3µM*	-6.5%	-6.5%	i	10.5%	14.3%
O=C(O)[C@@H]1CCCN1	.	1.4%	-4.9%	.	.	.
O=C1c2cccc(OCc3ccc(F)cc3)c2CCN1Cc1ccccc1	?	?	-1.7%	16.4µM*	-22.2%	-18.2%
COc1ccc(NC(=O)c2oc3ccccc3c2C)c(OC)c1	20.6µM*	-1.1%	-0.5%	?	-6.4%	-5.6%
COc1ccc(CNC(=O)C2CCCN(C(=O)N3CCOc4ccccc43)C2)cc1 (stereo unspecified)	i	.	.	i	.	.
CCOc1ccc(NC(=S)N2CCC(C(=O)c3ccc(F)cc3)CC2)cc1	i	?	5.9%	i	3.3%	1.2%
COc1ccc(NC(=O)CN2C(=O)c3cccc4cccc2c34)cc1OC	i	?	?	i	?	?
COc1ccc(NC(=O)CSc2nnc(C)n2N)cc1S(=O)(=O)N1CCCCC1	i	-1.3%	3.3%	i	3.1%	9.4%
CCOC(=O)CSc1ccc(C(=O)NCCCN2CCOCC2)cc1[N+](=O)[O-]	?	-4.8%	1.3%	i	16.2%	4.2%
O=C(NNc1c2ccccc2nc2ccccc12)c1ccccc1O	20.6µM*	6.6%	-12.1%	i	?	?
Cc1ccc2[nH]c3ccccc3c(=O)c2c1	i	16.4µM*	?	i	-10.9%	-21.9%
Fc1ccc(CNn2cnnc2SCc2ccc(F)cc2)cc1	?	5.0%	1.0%	i	-23.6%	?
COc1ccc(-n2ccn3c(CC(C)(C)CC(=O)O)nnc3c2=O)cc1	i	.	.	i	.	.
COc1ccc(-c2nc3sc(CCNC(=O)c4ccco4)c(C)n3n2)cc1	?	.	.	i	.	.
SMILES	KB-V1 cytotox	MCF10A rereplic	SW480 rerep	KB-3-1 cytotox	HT1080NT lethal	HT1080 IDH1KD tx
COc1ccc(CCNc2ncnc3c2oc2ccccc23)cc1OC	2.59µM*	5.0%	-4.4%	9.2µM*	7.94µM*	-17.3%
c1ccc(CNc2nc(-c3ccccn3)nc3ccccc23)cc1	i	12.5%	23.6%	16.4µM*	?	?
Cc1c(C(=O)NCc2ccc(C(F)(F)F)cc2)sc(=O)n1Cc1ccc(S(=O)(=O)N(C)C)cc1	?	.	.	?	-10.9%	-13.5%
CCOC(=O)c1ccc(N2C(=O)c3n[nH]c(C)c3C2c2ccccn2)cc1 (stereo unspecified)	i	3.2%	-2.3%	i	-4.0%	-3.0%
CCOC(=O)COc1ccc(Br)cc1/C=C/c1[nH]c(=O)[nH]c(=O)c1[N+](=O)[O-]	i	?	?	i	18.4µM*	?
CCOc1ccccc1N(C)S(=O)(=O)c1ccc2c(c1)CC(C)N2C(=O)C1CC1 (stereo unspecified)	?	?	?	i	?	14.6µM*
CCSc1cnn(-c2ccccc2)c(=O)c1SCC	i	4.4%	-0.2%	i	1.4%	5.3%
C[n+]1c(/C=C/c2ccc(F)cc2)ccc2ccccc21	i	.	.	?	.	.
CC(C)(C)NC(=O)[C@@H]1C[C@@H]2CCCC[C@@H]2CN1C[C@@H](O)[C@H](Cc1ccccc1)NC(=O)[C@H](CC(N)=O)NC(=O)c1ccc2ccccc2n1	i	?	?	?	20.6µM*	23.1µM*
COc1cc(-c2noc(C)c2-c2ccc(N(C)C)nc2)cc(OC)c1OC	0.206µM*	?	0.291µM*	0.0065µM*	0.0058µM*	0.184µM*
O=C(CSc1nncn1-c1ccccc1)Nc1cc(Cl)cc(Cl)c1	i	0.4%	-2.6%	i	5.0%	10.8%
CCOC(=O)/C=C1\SCC(=O)N1CC(=O)Nc1ccc2c(c1)CCC2	?	9.2µM*	?	i	10.6%	?
COc1ccc(NC(=O)Cn2c(=O)n(Cc3ccccc3)c(=O)c3sc4ccccc4c32)cc1	i	.	.	i	.	.
CC(C)=C1C2CCC1C(C(=O)Nc1sc(C)c(-c3ccc(C(C)C)cc3)c1C(N)=O)C2C(=O)O (stereo unspecified)	2.06µM*	33.1%	?	?	?	16.4µM*
O=C(CCNc1cc(Cl)cc(Cl)c1)c1cccs1	i	23.1µM*	1.4%	i	1.9%	0.0%
COc1ccc(/C=C2\C(=O)NCC(=O)N2C)cc1	i	-4.6%	2.4%	i	-6.4%	0.0%
CCCCNC(=O)c1nc(C2CCN(S(=O)(=O)c3ccccc3C(F)(F)F)CC2)oc1-c1ccccc1	i	.	.	i	1.2%	7.1%
O=C(Nc1cc(Cl)ccc1F)c1ccc(-n2cncn2)c([N+](=O)[O-])c1	i	-1.7%	65.3%	i	6.7%	9.8%
